# Assay outcomes (PubChem)
# The list is not random: actives were taken first. Their share in the collection is about 0.87%.
# APEX1 inh = inhibitors of human APE1 endonuclease | P27695 | recombinant APE1, TAMRA/BHQ-2 abasic DNA cleavage fluorescence | Potency, µM (top dose mostly 65.8 µM), for inactives: top-dose activity change, negative = inhibition, hits mostly inhibitors | actives 0.35% (n = 350,000);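 note: plate controls were vehicle for no effect and reference inhibitor for full effect; nearly all actives have a fitted effect of over 55% in size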
#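 Substrate: short duplex with […] THF abasic site, 5'-TAMRA and 3'-BHQ-2, 50 nM final. APE1 at 0.75 nM, preincubated 15 min RT with compound. Fluorescence increase from first to third read measured activity.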
# RECQ1 inh = RECQ1 (human) helicase inhibition; RECQ1 DNA unwinding, red fluorescence kinetic read; actives 0.54% (n = 240,000); Potency, µM (series often up to 57.3 µM), inactives show at the highest dose activity, negative = inhibition, actives largely listed as inhibitors;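 note: plate controls were vehicle for no effect and no enzyme for full effect; nearly all actives have a fitted effect of over 30% in size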
# Target sequence (P46063 whole entry, looked up): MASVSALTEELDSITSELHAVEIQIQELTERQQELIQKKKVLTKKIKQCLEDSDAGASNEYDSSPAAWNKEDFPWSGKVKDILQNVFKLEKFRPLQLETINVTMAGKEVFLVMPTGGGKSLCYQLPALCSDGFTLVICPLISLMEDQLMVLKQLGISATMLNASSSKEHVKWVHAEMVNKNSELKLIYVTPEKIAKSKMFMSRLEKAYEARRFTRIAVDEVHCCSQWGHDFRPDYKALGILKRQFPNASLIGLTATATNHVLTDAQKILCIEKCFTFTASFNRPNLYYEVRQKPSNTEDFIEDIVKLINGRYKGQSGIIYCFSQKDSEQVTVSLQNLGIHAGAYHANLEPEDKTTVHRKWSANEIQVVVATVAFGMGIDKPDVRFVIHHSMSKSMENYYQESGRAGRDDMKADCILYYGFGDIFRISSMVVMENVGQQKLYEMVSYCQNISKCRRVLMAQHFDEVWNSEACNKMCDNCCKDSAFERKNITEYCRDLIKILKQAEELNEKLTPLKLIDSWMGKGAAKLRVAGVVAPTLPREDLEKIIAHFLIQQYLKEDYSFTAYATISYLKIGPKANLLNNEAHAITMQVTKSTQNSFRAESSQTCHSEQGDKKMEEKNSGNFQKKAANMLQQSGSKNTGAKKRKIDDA
#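 RECQ1T1 50 nM; forked duplex (20 bp + 30-nt ss tails) 200 nM, ATP 2 mM final; pH 8.0, 2 mM MgCl2, 2.5 ug/ml poly(dI-dC); 15 min compound preincubation; discontinuous kinetic read over 2 h at RT.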
# RGS4 inhibitor = blocks human RGS4-accelerated GTP hydrolysis; P49798; Transcreener GDP fluorescence polarization, RGS4-accelerated GTP hydrolysis; Potency, µM (top dose mostly 114 µM), for the others: at the highest dose activity change, negative = inhibition, usual class: inhibitors; actives 0.039% (n = 390,000); note: nearly all actives have a fitted effect of over 75% in size
#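 MLSMR compounds (23 nl, pin-transferred) preincubated 10 min at room temperature with a 500nM (2x) first reagent, then RGS4 at 900nM (2x) plus Transcreener GDP mix added; fluorescence polarization (620/688 nm) read before and after 90 min at 30 °C.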
# TDP1 inh = TDP1 (human) enzyme inhibition | recombinant TDP1, AlphaScreen DNA substrate cleavage | Potency, µM (doses to about 130 µM), for inactives: top-dose activity change, negative = inhibition, hits mostly inhibitors | actives 0.28% (n = 350,000) | AID 485290; note: nearly all actives have a fitted effect of over 40% in size
#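 Signal: AlphaScreen proximity between streptavidin donor and anti-FITC acceptor beads on intact substrate. Reaction: Tdp1 1 nM, substrate 15 nM final, 5 min RT after 15 min compound preincubation.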
# GCN5L2 inh = GCN5L2 (KAT2A) acetyltransferase inhibition | AID 504327 | GCN5L2 HAT assay, ThioGlo1 CoA-SH fluorescence | Potency, µM (highest dose often 58.9 µM), for the others: top-dose activity change, negative = inhibition, usual class: inhibitors | Q92830 | actives 0.21% (n = 390,000)
#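 GCN5L2 (20nM final) in 50mM HEPES, 0.1mM EDTA pH 7.5, 0.01% Tween-20 was preincubated 15 min at room temperature with compound, then given ThioGlo1 (50uM), H3(1-25) peptide (75uM) and acetyl-CoA (70uM); CoA-thiol fluorescence (Ex340/Em540) was read at 0 and 20 min.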
# BLM helicase inh = Bloom syndrome helicase (human) inhibition; AID 2528; P54132; Potency, µM (titrated, usually from 56.1 µM), for the others: at the highest dose activity change, negative = inhibition, usual class: inhibitors; actives 0.2% (n = 350,000); recombinant BLM DNA unwinding, fluorescence dequenching;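 note: plate controls were vehicle for no effect and no enzyme for full effect; nearly all actives have a fitted effect of over 35% in size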
# Active calls of the source: *; i = inactive; ? = inconclusive; · = not tested or not shown; ! = repeats disagree; [ ] = another dose, or the depositor's remark. Calls come from the whole dose curve; as a rule, active = well fitted curve in the direction sought with a large enough effect; inconclusive = small, poorly fitted or top-dose-only effect, or another doubt; inactive = no such curve, though single readings can be large; an effect the other way counts as inactive or inconclusive. Unless noted, % is set by controls: 0 for no effect and ±100 for the full control effect; potency is the fitted concentration of half-maximal effect.
SMILES,APEX1 inh,RECQ1 inh,RGS4 inhibitor,TDP1 inh,GCN5L2 inh,BLM helicase inh
S=c1[nH]c2ccccc2s1,-0.2%,-0.5%,·,9.2%,20µM*,2.2%
COc1cccc(-n2c(SCC(=O)Nc3nccs3)nnc2-c2ccoc2C)c1,3.8%,i,-1.6%,4.9%,0.2%,3.7%
O=C(O)c1ccc(CSc2nnnn2-c2ccc(F)cc2)cc1,17.2%,·,27.7%,·,-2.3%,-7.5%
COc1ccc(NC(=O)CN2C(=O)S/C(=C/c3cccn3-c3ccc(C(=O)O)cc3)C2=O)cc1,1.68µM*,·,·,20µM*,?,?
O=C(Nc1scc(-c2ccccc2)c1C(=O)O)c1ccccc1Cl,-2.3%,·,-1.9%,·,-7.9%,2.5%
Cc1n[nH]c(C)c1CCc1nc2c3ccccc3nc(SCC(=O)Nc3ccc(F)cc3)n2n1,·,·,-1.8%,0.5%,-9.0%,-14.1%
Cc1cccc(NC(=O)CSc2nc(-c3cccs3)cc(C(F)(F)F)c2C#N)c1C,·,·,-2.2%,-0.4%[12.3 µM],-0.3%,-3.0%
CCn1cc(C(=O)O)c(=O)c2cc(F)c(N3CCN(C(=S)NC(=O)c4ccc(OC)cc4)CC3)cc21,36.0%,·,37.1%,79.4µM*,-8.8%,3.4%
O=C(Nc1ccc2[nH]c(=S)sc2c1)c1ccccc1,1.6%,i,-18.7%,9.3%,0.5%,-11.1%
CCN1C(=O)[C@@H]2[C@H]3C(=CC[C@H]2C1=O)C(=O)[C@H]1OC1[C@H]3O (stereo partly drawn),29.4%[12.4 µM],17.7%[11.5 µM],·,-5.8%[21 µM],·,4.1%[12.4 µM]
CCNc1ncc2nc(-c3cccs3)c(=O)n(CCC#N)c2n1,-4.6%,-10.4%,·,·,7.08µM*,-11.9%
O=C1C(=O)c2ncccc2-c2cccnc21,·,·,·,·,-6.7%,15.8µM*
CCCCC[C@H](O)/C=C/C1=C(CCCCCCC(=O)O)C(=O)CC1,-9.3%,10µM*!,?,11.0%,-3.5%,29.0%
O=C1NC(=S)S/C1=C/c1ccc(OC(=O)c2ccco2)cc1,-4.8%,·,-23.9%,50.1µM*,-24.2%,-13.7%
Cc1ccc(CNC(=O)C2CCCCN2S(=O)(=O)c2ccc(F)cc2)cc1 (stereo not drawn),·,·,-16.0%,-2.6%,-2.0%,-2.5%
CCOC(=O)CN1C(=O)S/C(=C\c2ccc(-c3cccc(C(=O)O)c3C)o2)C1=O,·,·,11.2%,·,·,·
O=C(O)c1ccccc1-c1c2cc(Br)c(=O)c(Br)c-2oc2c(Br)c(O)c(Br)cc12,?,31.6µM*,·,-13.4%,22.4µM*,28.2µM*
O=C(Cl)COCc1ccccc1,10.4%,16.6%,·,8.9%,0.0%,0.1%
C=CCc1cccc2cc(C(=O)NC)c(=O)oc12,1.4%,-1.3%,0.5%,2.2%,-4.7%,1.7%
Cc1ccc2c(c1)c(CC(NC(=O)c1ccccc1Oc1ccccc1)C(=O)O)cn2C(=O)OCc1ccccc1 (stereo not drawn),-6.5%,?,·,6.2%,10µM*,-18.3%
Cc1ccc(NC(=O)CN2C(=O)S/C(=C\c3cc(Cl)c(OCC(=O)O)c(Cl)c3)C2=O)cc1,7.52µM*,·,-120.6%,·,-13.4%,?
S=c1[nH]nc(Nc2ccccc2Cl)s1,-6.7%,1.7%,?,7.5%,25.1µM*,-4.9%
O=C(c1ccccc1O)N(Cc1ccco1)Cc1ccco1,·,·,·,-3.4%,·,·
Cc1ccc(/C=C2\C(=N)N3N=C(CC(=O)N4CCCCC4)SC3=NC2=O)cc1,41.1%,·,-13.7%[56.9 µM],5.1%,-8.9%,-1.1%
N=C1/C(=C\c2ccc(OC(=O)c3ccc(F)cc3)cc2)C(=O)N=C2SC(N3CCOCC3)=NN12,-25.0%,·,14.3%,56.2µM*,-15.6%,-7.5%
SMILES,APEX1 inh,RECQ1 inh,RGS4 inhibitor,TDP1 inh,GCN5L2 inh,BLM helicase inh
CO/N=C(/C(=O)NC1C(=O)N2C(C(=O)O)=C(COC(N)=O)CSC12)c1ccco1 (stereo not drawn),?,i,·,22.4µM*,-13.8%,-9.9%
O=C(O)c1cc(O)c2c(c1)[C@H]([C@H]1c3cc(C(=O)O)cc(O)c3C(=O)c3c(O[C@@H]4O[C@H](CO)[C@@H](O)[C@H](O)[C@H]4O)cccc31)c1cccc(O[C@@H]3O[C@H](CO)[C@@H](O)[C@H](O)[C@H]3O)c1C2=O,0.398µM*,·,·,·,·,·
CC(NC1CCCCC1)C(=O)NN=C(c1ccccc1)c1ccccc1 (stereo not drawn),-3.9%,28.2µM*,-16.0%,·,-3.1%,-3.2%
COc1ccc(Br)cc1/C=N/N1C(=O)CSC1=S,-7.3%,·,-37.8%,-0.1%,-20.8%,-2.8%
CC(C)(C)CNc1nc(C#N)nc(Nc2ccccc2)n1,-5.0%,i,·,7.4%,·,-9.4%
S=c1[nH]nc(Nc2cccc(Cl)c2)s1,4.7%,-1.8%,-33.2%[56.9 µM],10.8%,22.4µM*,3.8%
COc1cccc(CNc2nc3ccccc3c3nc(-c4cccc(C)c4)nn23)c1,·,·,25.1%,-3.9%,-14.9%,-8.7%
O=C(CNC(=O)c1ccc(Br)o1)NCc1ccc(Cl)cc1Cl,13.4µM*,·,-7.7%,3.2%,-1.3%,-4.7%
Cc1cc(C)c(C(=O)/C=C/c2ccco2)c(=O)[nH]1,?,-21.1%,?,15.8µM*,-20.3%,3.6%
Cc1ccc(O)c(N=Nc2ccc(S(=O)(=O)N3CCOCC3)cc2)c1,7.9%,i,0.0%,3.6%,-13.1%,-2.8%
COC(=O)c1cc(C(=O)c2cc(F)ccc2O)cn2c(=O)c3c(C)c(C)sc3nc12,?,-4.4%,-2.9%[56.9 µM],·,-3.1%,-8.6%
COc1ccc(-c2csc(NC(=O)CC(NC(C)=O)c3ccccc3)n2)cc1OC (stereo not drawn),-3.2%,·,5.7%,79.4µM*,-7.0%,3.4%
O=C(N/N=C/c1cn(Cc2cccc(F)c2)c2ccccc12)c1cc(O)cc(O)c1,1.5µM*,·,4.4%,0.631µM*,-24.5%,-0.6%
O=C(N[C@H]1C/C=C\C[C@@H](CC(=O)N(CCO)Cc2ccccc2)C(=O)N2CCC[C@@H]2COC1=O)OCC1c2ccccc2-c2ccccc21,10.6µM*,·,-1.9%,-7.6%,-7.9%,·
CCC(Cn1nnc2ccccc2c1=O)NC(=O)Nc1ccccc1OC (stereo not drawn),·,·,4.8%,7.0%,-0.8%,2.4%
Cc1cccc(NC(=O)CNC(=O)Cn2ncc(Cl)c(Cl)c2=O)c1C,?,·,-9.8%,14.1µM*,-25.1%,·
COc1cc(OC)c2c(-c3ccccc3)cc(=O)oc2c1C(CC(=O)N1CCCC1)c1ccc(N(C)C)cc1 (stereo not drawn),8.2%,-13.1%,14.9%,26.2%,·,-9.6%
CCNc1nc(NCC)n2c(SCC(=O)Nc3ccccc3)nnc2n1,12.3%,i,40.4%,5.5%,-5.3%,-6.1%
Cc1ccc(-c2nn(-c3ccccc3)cc2C(=O)O)o1,?,31.6µM*,·,?,?,0.6%
CCOC(=O)C1(CC2CC2)CCN(Cc2cn[nH]c2-c2ccccc2)CC1,2.2%,-5.7%,11.8%,0.0%,-1.1%,-1.7%
O=C(N[C@H]1C/C=C\C[C@@H](CC(=O)N(CCO)Cc2ccccc2)C(=O)N2CCC[C@H]2COC1=O)OCC1c2ccccc2-c2ccccc21,-9.8%,·,-0.6%,-10.1%,-1.9%,·
COc1cc2c(cc1OC)C1O[C@](CCCCN3C(=O)c4ccccc4C3=O)(C2)Oc2c1c(=O)oc1ccc(F)cc21,-29.8%[12.4 µM],·,·,·,?,?
Cc1cc2c(s1)c1cnn(Cc3ccccc3)c(=O)c1n2C,·,·,·,-0.6%,·,·
